In PubChem BioAssay (EPA / NIEHS) one finds outcome and AC50 data, which are given here for 15 compounds.

Active and inactive are the calls of the source. How the source made its calls: active means hit-call score of the fitted dose curve at least 0.9, where 1 is the maximum; inactive means score below 0.9.

Read-out in test [1]: Tumor necrosis factor receptor superfamily member 6 (Homo sapiens) (UniProt P25445)
As to the kind of experiment: LTEA_HepaRG_FAS: Life Technologies and Expression Analysis (LTEA) Assay for Fas cell surface death receptor (FAS) using HepaRG (AID 2283447). As to conditions: mRNA level, 48 h; actives raise or lower the signal. The gist of the method: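 Differentiated human HepaRG cells, pre-cultured 48 h, were exposed in duplicate for 48 h to 8-point half-log concentrations (top 100 uM, 0.5% DMSO) in serum-free induction medium; FAS mRNA measured by qRT-PCR, normalized to ACTB/GAPDH/POLR2A, bidirectional fit versus DMSO.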

Read-out in test [2]: Fatty acid synthase (Homo sapiens) (UniProt P49327)
The test can be described thus: LTEA_HepaRG_FASN: Life Technologies and Expression Analysis (LTEA) Assay for Fatty Acid Synthase (FASN) using HepaRG (AID 2283448). As to conditions: mRNA level, 48 h; actives raise or lower the signal. The gist of the method:
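FASN expression changes, up or down relative to 0.5% DMSO, were measured by qRT-PCR in human HepaRG cells after 48 h treatment with chemicals at eight concentrations (half-log steps from 100 uM).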

Read-out in test [3]: Cyclin D2 (CCND2), CCND2 (gene 894)
As to the kind of experiment: LTEA_HepaRG_CCND2: Life Technologies and Expression Analysis (LTEA) Assay for Cyclin D2 (CCND2) using HepaRG (AID 2283449).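 Further: CCND2 transcript measured by TaqMan qRT-PCR and normalised to three housekeeping genes.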 As to conditions: mRNA level, 48 h; actives raise or lower the signal. The procedure, abridged: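 Differentiated human HepaRG cells were exposed for 48 h in serum-free induction medium to eight half-log concentrations topping at 100 uM (0.5% DMSO vehicle). CCND2 mRNA was quantified by TaqMan qRT-PCR, normalised to ACTB, GAPDH and POLR2A, and fitted bidirectionally against DMSO.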

Read-out in test [4]: Cyclin Dependent Kinase Inhibitor 1A (CDKN1A), CDKN1A (gene 1026)
The test can be described thus: LTEA_HepaRG_CDKN1A: Life Technologies and Expression Analysis (LTEA) Assay for Cyclin Dependent Kinase Inhibitor 1A (CDKN1A) using HepaRG (AID 2283450). The note with it: mRNA level, 48 h; actives raise or lower the signal. The gist of the method: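 Read-out is CDKN1A mRNA by TaqMan qRT-PCR, normalized to three housekeeping genes and fitted in both directions against the DMSO baseline. Human HepaRG cells were treated 48 h with test chemicals up to 100 uM in half-log steps, 0.5% DMSO.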

Read-out in test [5]: Cyclin D1 (CCND1), CCND1 (gene 595)
As to the kind of experiment: LTEA_HepaRG_CCND1: Life Technologies and Expression Analysis (LTEA) Assay for Cyclin D1 (CCND1) using HepaRG (AID 2283451).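 On AC50: TaqMan qRT-PCR transcript level normalised to ACTB GAPDH and POLR2A housekeeping genes.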 As to conditions: mRNA level, 48 h; actives raise or lower the signal. The procedure, abridged: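 HepaRG plated 48 h, medium switched to serum-free induction medium, chemicals added in duplicate (top 100 uM, half-log steps, 0.5% DMSO) for 48 h, cells lysed, RNA measured by TaqMan qRT-PCR.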

Read-out in test [6]: catalase (CAT), CAT (gene 847)
As to the kind of experiment: LTEA_HepaRG_CAT: Life Technologies and Expression Analysis (LTEA) Assay for catalase (CAT) using HepaRG (AID 2283452). As to conditions: mRNA level, 48 h; actives raise or lower the signal. The procedure, abridged:
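Differentiated HepaRG cells in serum-free induction medium were dosed 48 h in duplicate, eight half-log concentrations from 100 uM in 0.5% DMSO. Transcript measured by TaqMan qRT-PCR, normalised to ACTB/GAPDH/POLR2A, fitted bidirectionally against DMSO.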

Read-out in test [7]: flavin-containing dimethylaniline monooxygenases 3 (FMO3), FMO3 (gene 2328)
The test can be described thus: LTEA_HepaRG_FMO3: Life Technologies and Expression Analysis (LTEA) Assay for flavin-containing dimethylaniline monooxygenases 3 (FMO3) using HepaRG (AID 2283453). As to conditions: mRNA level, 48 h; actives raise or lower the signal. The procedure, abridged: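 Differentiated HepaRG cells in serum-free induction medium, exposed 48 h in duplicate to 8 half-log concentrations up to 100 uM in 0.5% DMSO. FMO3 mRNA by qRT-PCR, normalized to ACTB, GAPDH, POLR2A; bidirectional fit vs DMSO.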

Read-out in test [8]: Cytochrome P450 (CYP1A1), CYP1A1 (gene 1543)
As to the kind of experiment: LTEA_HepaRG_CYP1A1: Life Technologies and Expression Analysis (LTEA) Assay for Cytochrome P450 (CYP1A1) using HepaRG (AID 2283454). The note with it: mRNA level, 48 h; actives raise or lower the signal. The procedure, abridged:
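HepaRG, 48 h post-plating switched to serum-free induction medium; 8-pt conc-response (top 100 uM, half-log, 0.5% DMSO), duplicates, 48 h. Lysis in RLT, TaqMan qRT-PCR for CYP1A1; gain or loss vs DMSO.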

Read-out in test [9]: CFLAR gene, CFLAR (gene 8837)
The test can be described thus: LTEA_HepaRG_CFLAR: Life Technologies and Expression Analysis (LTEA) Assay for CFLAR gene using HepaRG (AID 2283455). As to conditions: mRNA level, 48 h; actives raise or lower the signal. The gist of the method: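 HepaRG cells were plated for 48 h, switched to serum-free induction medium, then exposed in duplicate for 48 h to 8 concentrations (top 100 uM, half-log steps, 0.5% DMSO). CFLAR mRNA was measured by qRT-PCR, normalized to ACTB, GAPDH and POLR2A.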

The nature of test [10]: CEETOX_H295R_PROG: CeeTox H295R High-throughput Steroidogenesis Assay for Progesterone (PROG) (AID 2283442).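 On AC50: human H295R adrenal cells primed with 10 µM forskolin before dosing; progesterone secreted into medium by H295R cells measured by HPLC-MS/MS.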 As to conditions: actives raise or lower the signal. The procedure, abridged:
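Steps: seed H295R cells and let them adhere overnight; prime 48 h with 10 uM forskolin; dose with compound in DMSO at 0.1% final for 48 h; extract medium steroids with MTBE; measure progesterone by LC-MS/MS. MTT viability was run in the same wells.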

Fatty acid synthase (Homo sapiens), sequence (P49327 whole entry, looked up): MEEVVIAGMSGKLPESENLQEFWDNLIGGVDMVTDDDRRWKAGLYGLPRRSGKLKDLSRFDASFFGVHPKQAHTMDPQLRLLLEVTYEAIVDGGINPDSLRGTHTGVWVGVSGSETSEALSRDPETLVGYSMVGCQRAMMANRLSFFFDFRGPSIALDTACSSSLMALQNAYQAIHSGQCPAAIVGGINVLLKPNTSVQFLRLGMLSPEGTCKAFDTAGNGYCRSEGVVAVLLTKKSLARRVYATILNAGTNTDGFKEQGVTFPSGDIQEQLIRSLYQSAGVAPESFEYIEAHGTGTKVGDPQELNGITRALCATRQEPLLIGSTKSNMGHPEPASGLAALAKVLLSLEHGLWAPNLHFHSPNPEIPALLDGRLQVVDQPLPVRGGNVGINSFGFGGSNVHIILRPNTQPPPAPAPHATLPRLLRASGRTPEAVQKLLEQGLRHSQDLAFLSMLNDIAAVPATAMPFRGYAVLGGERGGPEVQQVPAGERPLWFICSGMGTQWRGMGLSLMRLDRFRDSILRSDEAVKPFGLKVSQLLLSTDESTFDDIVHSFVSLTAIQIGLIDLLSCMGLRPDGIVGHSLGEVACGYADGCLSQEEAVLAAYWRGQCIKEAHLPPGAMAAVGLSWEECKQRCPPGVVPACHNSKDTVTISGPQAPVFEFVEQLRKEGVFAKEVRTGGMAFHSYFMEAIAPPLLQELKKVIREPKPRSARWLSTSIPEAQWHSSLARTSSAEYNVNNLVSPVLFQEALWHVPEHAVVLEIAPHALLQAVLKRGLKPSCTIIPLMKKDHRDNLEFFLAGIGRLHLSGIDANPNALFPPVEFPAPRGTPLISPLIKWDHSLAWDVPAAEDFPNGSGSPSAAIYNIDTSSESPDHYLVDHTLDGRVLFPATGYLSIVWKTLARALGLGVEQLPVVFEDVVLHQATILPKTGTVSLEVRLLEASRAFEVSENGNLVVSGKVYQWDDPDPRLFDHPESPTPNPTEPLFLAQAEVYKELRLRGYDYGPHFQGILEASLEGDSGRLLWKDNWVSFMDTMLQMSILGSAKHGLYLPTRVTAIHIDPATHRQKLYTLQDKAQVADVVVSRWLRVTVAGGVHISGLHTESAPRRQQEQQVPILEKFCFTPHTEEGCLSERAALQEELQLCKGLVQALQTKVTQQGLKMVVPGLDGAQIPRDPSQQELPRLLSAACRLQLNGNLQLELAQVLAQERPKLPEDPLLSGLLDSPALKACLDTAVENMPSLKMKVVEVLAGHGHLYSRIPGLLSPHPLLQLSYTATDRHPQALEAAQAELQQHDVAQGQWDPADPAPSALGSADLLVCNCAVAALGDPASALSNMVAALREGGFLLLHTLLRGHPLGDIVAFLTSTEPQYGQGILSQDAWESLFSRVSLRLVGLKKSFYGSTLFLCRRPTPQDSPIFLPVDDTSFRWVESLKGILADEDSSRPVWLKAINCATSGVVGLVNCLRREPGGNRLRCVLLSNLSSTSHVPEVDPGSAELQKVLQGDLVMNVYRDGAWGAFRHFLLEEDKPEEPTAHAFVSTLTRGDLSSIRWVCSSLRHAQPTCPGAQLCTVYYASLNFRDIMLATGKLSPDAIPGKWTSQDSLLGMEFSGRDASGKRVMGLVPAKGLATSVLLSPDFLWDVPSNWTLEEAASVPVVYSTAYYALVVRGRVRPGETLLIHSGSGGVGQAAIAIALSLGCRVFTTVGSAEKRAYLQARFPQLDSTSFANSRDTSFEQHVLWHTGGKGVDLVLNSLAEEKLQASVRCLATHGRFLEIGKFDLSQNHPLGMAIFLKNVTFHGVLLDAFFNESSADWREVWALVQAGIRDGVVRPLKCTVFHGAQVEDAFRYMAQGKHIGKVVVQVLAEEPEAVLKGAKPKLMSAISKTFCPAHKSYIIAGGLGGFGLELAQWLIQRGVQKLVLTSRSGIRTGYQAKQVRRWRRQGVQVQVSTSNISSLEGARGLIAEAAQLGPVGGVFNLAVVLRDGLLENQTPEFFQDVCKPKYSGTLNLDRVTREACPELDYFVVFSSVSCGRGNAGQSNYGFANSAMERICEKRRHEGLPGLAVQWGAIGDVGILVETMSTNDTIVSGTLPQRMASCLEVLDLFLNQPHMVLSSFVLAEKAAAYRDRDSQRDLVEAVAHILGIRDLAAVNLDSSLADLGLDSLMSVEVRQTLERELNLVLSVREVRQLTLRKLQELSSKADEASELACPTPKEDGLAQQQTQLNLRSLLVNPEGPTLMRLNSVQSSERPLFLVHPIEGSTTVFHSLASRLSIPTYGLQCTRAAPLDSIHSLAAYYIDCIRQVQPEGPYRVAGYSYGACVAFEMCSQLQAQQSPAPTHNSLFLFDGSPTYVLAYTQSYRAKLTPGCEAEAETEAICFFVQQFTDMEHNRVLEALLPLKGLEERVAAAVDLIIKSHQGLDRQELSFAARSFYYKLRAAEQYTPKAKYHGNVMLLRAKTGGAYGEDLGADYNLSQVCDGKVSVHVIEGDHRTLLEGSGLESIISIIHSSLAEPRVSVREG

`CCCCCCCCOC(=O)c1ccccc1C(=O)OCCCCCCCC`: the outcome in [1], in test [2], in [3], in test [4], in [5] and in test [6] was inactive. Besides, the call in [7], in test [8] and in test [9] was inactive.

For `O=S(=O)(O)C(F)(F)C(F)(F)C(F)(F)C(F)(F)F`, the compound was called inactive in test [1], in [2], in test [3], in [4], in test [5] and in test [6]. In addition, the compound was called inactive in test [7], in test [8] and in test [9].

What is called AC50 is the concentration giving half of the maximal activity seen. In the case of `NS(=O)(=O)C(F)(F)C(F)(F)C(F)(F)C(F)(F)C(F)(F)C(F)(F)C(F)(F)C(F)(F)F`, the call in test [10], in test [1] and in [3] was inactive. Further, the AC50 in [2] is 12.9 µM (active); in test [4] it was 1.8 µM (active); in test [5], 50 µM (active); in test [6] it was 9.12 µM (active); in [7] it was 11.8 µM (active); in [8] it was 13.8 µM (active). Moreover, the AC50 in [9] is 7.67 µM (active).

Take `CCC(=O)O[C@H]1CC[C@H]2[C@@H]3CCC4=CC(=O)CC[C@]4(C)[C@H]3CC[C@]12C`: the half-maximal activity concentration (AC50) is 2.65 µM (active) in test [10] and 13.1 µM (active) in test [8]. In addition, the compound was called inactive in test [1], in test [2], in test [3], in [4], in test [5] and in test [6]. For the same compound, the result in test [7] and in test [9] was inactive.

In the case of `CCC(C)(CC)c1cc(NC(=O)c2c(OC)cccc2OC)on1`, the compound was classed as inactive in test [10], in test [1], in test [3], in test [4], in test [5] and in test [6]. The outcome in test [7] and in test [9] was inactive. Moreover, the results for the AC50 in test [2] and in test [8] were 33.8 µM (active) and 10.2 µM (active), respectively.

As for `CCOP(=S)(OCC)SCSC(C)(C)C`, the result in test [10], in [1], in [2], in test [3], in test [4] and in [5] was inactive. In addition, the compound was classed as inactive in test [6], in [7], in test [8] and in test [9].

As for `Oc1c(Cl)c(Cl)c(Cl)c(Cl)c1Cl`, the AC50 in test [1] was 6.31 µM (active); in test [2], 1.87 µM (active); in [6], 2.73 µM (active); in [7], 4.5 µM (active); in test [8], 7.23 µM (active); in test [9] it was 2.17 µM (active). Moreover, the compound was called inactive in [3], in test [4] and in test [5].

Turning to `Nc1ccc(-c2ccc(N)cc2)cc1`, the AC50 in test [10] was 15.2 µM (active); in test [8], 50 µM (active). The result in test [1], in [2], in test [3], in test [4], in test [5] and in test [6] was inactive. In addition, the result in test [7] and in [9] was inactive.

Regarding `CCSC(=O)N(CC)C1CCCCC1`, the result in test [10], in test [1], in test [2], in test [3], in test [4] and in test [5] was inactive. In addition, the compound was called inactive in test [6], in [7], in test [8] and in test [9].

In the case of `CCNc1nc(NC(C)C)nc(SC)n1`, the call in test [10], in test [1], in [4], in test [5], in [6] and in [9] was inactive. In addition, the AC50 is 50 µM (active) in [7] and 19.8 µM (active) in test [8].

In the case of `O=C(NC(=O)c1cc(F)c(F)cc1Cl)Nc1cc(F)ccc1N1CCC(C(=O)O)CC1`, the compound was classed as inactive in test [1], in [2], in test [3], in [4], in test [5] and in [6]. Further, the call in test [7] and in test [9] was inactive. Besides, the AC50 in [8] is 25 µM (active).

For `O=C(O)C(F)(F)C(F)(F)C(F)(F)C(F)(F)C(F)(F)F`, the call in [1], in test [2], in [3], in test [4], in [5] and in test [6] was inactive. For the same compound, the call in test [9] was inactive. Also, the concentration at half-maximal activity (AC50) in test [7] is 2.34 µM (active); in test [8] it was 50 µM (active).

In the case of `CCOCCOC(C)=O`, the call in [10], in [1], in test [2], in test [3], in test [4] and in test [5] was inactive. The outcome in test [6], in test [7] and in [9] was inactive. Further, the AC50 in test [8] is 50 µM (active).

As to `C=CC(N)=O`, the result in test [1], in test [2], in test [3], in test [4], in test [5] and in test [6] was inactive. Also, the compound was classed as inactive in test [7], in [8] and in [9].

As for `C[C@]12CCC(=O)C=C1CC[C@@H]1[C@@H]2CC[C@]2(C)C(=O)CC[C@@H]12`, the AC50 is 0.271 µM (active) in test [10] and 82.7 µM (active) in test [2]. In addition, the compound was called inactive in [1], in test [4], in [5], in test [6], in [7] and in [8]. In addition, the outcome in test [9] was inactive.
